Several values for one entry are separate records, joined by “and”; a condition that tells them apart may be missing. Equal values may be shown once. Screen size: about 310,000 compounds; about 17,000 (5.5%) were called active. Where a call stands in place of a potency, no number is given. Roughly 11% stayed inconclusive and do not appear here. The call rests on the fitted dose curve; in most records, active means well fitted inhibition curve with a large enough effect; inconclusive means small, poorly fitted or top-dose-only effect, or effect the other way; inactive means no such curve, though single readings can be large or run the other way. The sample as a whole holds a higher share of actives than the screen did. More than one record can exist for a structure, and the calls need not agree.
What follows are molecules tested against Nuclear receptor ROR-gamma (Mus musculus) (UniProt P51450) (assay: qHTS for inhibitors of ROR gamma transcriptional activity). Details: Drosophila S2 Gal4-RORgamma UAS-luciferase reporter, 20 h; series mostly up to 53.6 µM.
Summary of the method: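 Using a luciferase readout, inhibitors were identified by reduced reporter activity in Drosophila cells coexpressing a copper-inducible Gal4–ROR gamma fusion and UAS-driven Photinus luciferase, incubated 20 hr after 700 uM copper sulfate.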
Further: nearly all actives have a fitted effect of over 60% in size.
Potency means the concentration at half of the fitted maximal effect.

Nuclear receptor ROR-gamma (Mus musculus), sequence (P51450 whole entry, looked up, the tested form may be a part): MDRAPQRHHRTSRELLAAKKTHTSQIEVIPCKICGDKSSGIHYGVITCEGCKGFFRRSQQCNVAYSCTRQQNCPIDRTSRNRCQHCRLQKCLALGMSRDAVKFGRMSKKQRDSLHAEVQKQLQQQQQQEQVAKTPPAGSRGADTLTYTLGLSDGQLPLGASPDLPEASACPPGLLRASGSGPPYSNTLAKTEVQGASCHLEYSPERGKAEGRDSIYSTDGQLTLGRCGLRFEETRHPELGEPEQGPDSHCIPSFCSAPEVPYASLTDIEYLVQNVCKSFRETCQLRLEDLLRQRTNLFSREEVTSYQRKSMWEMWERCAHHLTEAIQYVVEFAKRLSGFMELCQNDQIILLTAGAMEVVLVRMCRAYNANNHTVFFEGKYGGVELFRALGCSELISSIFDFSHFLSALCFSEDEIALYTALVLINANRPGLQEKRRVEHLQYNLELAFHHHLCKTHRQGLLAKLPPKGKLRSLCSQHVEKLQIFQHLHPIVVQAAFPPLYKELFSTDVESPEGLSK

| Compound | Potency | activity change, negative = inhibition |
| --- | --- | --- |
| Cc1cc(C)c(S(=O)(=O)Nc2c(C)n(C)n(-c3ccccc3)c2=O)cc1[N+](=O)[O-] | inactive | – |
| COc1ccc(OC)c(NC(=O)c2cccc(S(=O)(=O)N3CCN(C(C)=O)CC3)c2)c1 | inactive | – |
| COCn1c(C(O)c2ccccc2)cc2ccccc21 (centres undefined) | inactive | – |
| CCc1ccccc1NC(=S)N(CCN1CCCCCC1)Cc1ccco1 | 17.8 µM (active) | – |
| N#Cc1cccc(-c2nc3cnc(N4CCNCC4)nc3n(C3CC3)c2=O)c1 | 12.6 µM (active) | – |
| CCOC(=O)c1cccc(NC(=O)CCc2nnc3ccc(N4CCOCC4)nn23)c1 | inactive | – |
| CCCC(=O)N(CCN1CCOCC1)c1nc2ccc(OCC)cc2s1 | inactive | – |
| O=C(CN1C(=O)COc2ccc(Cl)cc21)Nc1ccc(N2CCOCC2)cc1 | inactive | – |
| COc1cc(NC(=S)NCCSc2ccc(C)cc2)cc(OC)c1 | 7.08 µM (active) | – |
| C=CCn1c(COc2cccc3cccnc23)nnc1SCC(=O)OC | inactive | – |
| N=c1c2c(-c3ccccc3)c(-c3ccccc3)oc2ncn1Cc1ccco1 | inactive | – |
| COc1ccc(/C=N/Nc2nc3ccccc3c(=O)[nH]2)cc1 | 11.2 µM (active) | – |
| Cc1cccc(C(=O)N2CCCN(C(=O)c3cccc(C)c3)CC2)c1 | inactive | – |
| CC(=O)/C(=N\Nc1ccc(Cl)cc1Cl)Sc1cccc2cccnc12 | 3.16 µM (active) | – |
| Cc1noc(C)c1/C=N/Nc1ccc2ccccc2n1 | inactive | – |
| COc1ccc(S(=O)(=O)N2CCOCC2)cc1C(=O)NC1CCCCC1 | inactive | – |
| O=C(CCc1nnc2ccc(NCc3ccccc3Cl)nn12)NCC1CCN(C2CCCC2)C1 (centres undefined) | inactive | – |
| COc1ccccc1C(=O)Nc1cccc(C(=O)N2CCOCC2)c1 | inactive | – |
| COc1ccccc1N1CCC(N2CCN(CC(C)(C)C)C(CCO)C2)CC1 (centres undefined) | inactive | – |
| COC(=O)c1ccc(COC(=O)c2cnc(Cl)c(Cl)c2)cc1 | inactive | – |
| COc1cc(/C=C2\SC(=O)NC2=O)ccc1OCc1ccc(Cl)nc1 | inactive | – |
| COC(=O)N(NC(=O)C(O)(C(C)C)C(C)C)c1ccccc1 | inactive | – |
| CC(N=Cc1nc(-c2ccccc2)oc1O)c1ccccc1 (centres undefined) | inactive | – |
| O=C(Cc1ccc(Br)cc1)N1CCN(c2ccccn2)CC1 | inactive | – |
| COc1cc2cc(C(=O)N/N=C/c3cccc(OC)c3OC)[nH]c2cc1OC | inactive | – |
| CCOc1cc(/C=N/n2cnnc2)c(Br)cc1O | 7.08 µM (active) | – |

| Compound | Potency | activity change, negative = inhibition |
| --- | --- | --- |
| O=C(N=C1SC2CS(=O)(=O)CC2N1c1cc(Cl)ccc1Cl)C1CC1 (centres undefined) | inactive | – |
| COc1ccc(NC(=O)CS(=O)(=O)c2ccccc2)cc1 | inactive | – |
| Cn1c(CNC(=O)C(C)(C)C)nc2ccccc21 | – | 20.1% [at 0.365 µM] (inactive) |
| CN(c1ccccc1)S(=O)(=O)c1cc(C(=O)Nc2nc3ccccc3[nH]2)ccc1Cl | 2.82 µM (active) | – |
| CCNC(=S)N1CCN(C(=O)c2ccco2)CC1 | inactive | – |
| O=C(NNC(=O)c1ccco1)Nc1ccccc1 | inactive | – |
| CCC(C(=O)NCCC(C)C)N(Cc1ccccc1Cl)C(=O)c1snc(C(N)=O)c1N (centres undefined) | inactive | – |
| COC(=O)c1c(NC(=O)c2ccc(S(=O)(=O)N3CCOCC3)cc2)sc2c1CCN(C(C)C)C2 | inactive | – |
| Cc1nc2ccc(NC(=S)N3CCC(C)CC3)cc2nc1C | inactive | – |
| COc1ccc(N(CC(=O)Nc2cccc3ccccc23)S(C)(=O)=O)c(OC)c1 | inactive | – |
| O=C(NC1CCN(Cc2ccccc2)CC1)c1cc(Br)c(Br)[nH]1 | inactive | – |
| N#C/C(C(=S)Nc1ccccc1)=C1/NN=C(N2CCOCC2)N1c1ccccc1 | 1.26 µM (active) | – |
| COC(=O)COc1ccc2c(=O)c(Oc3ccccc3Br)coc2c1 | inactive | – |
| Cc1cc(C)cc(C(=O)NCCN2CCOCC2)c1 | inactive | – |
| COc1ccc(C(=O)NC(=S)N2CCNC(=O)C2CC(=O)OC(C)C)cc1 (centres undefined) | 4.47 µM (active) | – |
| CCN(CC)c1ccc(/C=N/NC(=O)c2cnccn2)c(O)c1 | 1.58 µM (active) | – |
| CCCCCC(=O)NC(=S)NNC(=O)c1ccc([N+](=O)[O-])cc1 | 14.1 µM (active) | – |
| OCCN1CCN(C(=S)c2ccc(-c3ccccc3)cc2)CC1 | inactive | – |
| Cc1snc(SCc2c(F)cccc2Cl)c1C#N | inactive | – |
| Cc1ccc(C(=O)CSc2ccccc2C(=O)O)cc1 | 10 µM (active) | – |
| Cc1noc(C)c1C(=O)N1CCOCC1 | inactive | – |
| CCOCCCNc1nc(-c2ccccc2)nc2ccccc12 | – | 24.9% [at 1.91 µM] (inactive) |
| COc1ccc(CC(=O)Nc2ccccc2NC(=O)c2ccco2)cc1OC | inactive | – |
| C=CCNC(=S)NNC(=O)COc1c(Cl)cc(Cl)cc1Cl | 1.26 µM (active) | – |
| C[C@H](NC(=O)[C@@H]1Cc2ccccc2CN1C(=O)OC(C)(C)C)C(=O)NC1CCCC1 | inactive | – |
| CC(C)c1ccc(NC(=O)Cn2ncc3ccccc32)cc1 | inactive | – |

| Compound | Potency | activity change, negative = inhibition |
| --- | --- | --- |
| CCn1nnnc1SCC(=O)Nc1ccc(N(C)C)cc1 | inactive | – |
| CC(CCc1ccc(O)cc1)NCc1ccc(Cl)cc1Cl (centres undefined) | inactive | – |
| COc1ccc2oc(=N)c(C(=O)Nc3ccc(Br)cc3)cc2c1 | inactive | – |
| N#Cc1ccc(S(=O)(=O)NCC(=O)OCC(=O)NCCc2ccccc2)cc1 | inactive | – |
| Cc1ccc(-n2[nH]c(C)c(/C=N/NC(=O)c3cccc([N+](=O)[O-])c3)c2=O)cc1C | 1.12 µM (active) | – |
| COc1ccc(/C=N/NC(=O)C2CC2)c(OC)c1OC | inactive | – |
| Cc1ccn(CC(=O)N2N=C(C(F)F)CC2(O)C(F)F)n1 (centres undefined) | inactive | – |
| Cc1nc(-c2ccccc2)sc1-c1nc(-c2ccccc2)ncc1S(=O)(=O)c1ccccc1 | inactive | – |
| CCCCNC(=O)N(O)C1N(/N=C/c2ccc(N(C)C)cc2)C(=S)SC1(C)C (centres undefined) | inactive | – |
| CC(=O)N1CCCc2cc(S(=O)(=O)N3CCCC(C(=O)N4CCN(c5cccc(Cl)c5)CC4)C3)ccc21 (centres undefined) | 5.62 µM (active) | – |
| COc1c(O)cc2oc(-c3ccc(O)c(O)c3)cc(=O)c2c1O | inactive and 12.6 µM (active) | – |
| CCCS(=O)(=O)Nc1ccc(-c2cn3c(n2)SCC3)cc1 | inactive | – |
| COc1ccc(CNC(=O)c2ccc3oc(C(C)C)nc3c2)cc1 | inactive | – |
| Cc1cc(C)c2nc(SCC(=O)N(C)C3CCS(=O)(=O)C3)cc(C)c2c1 (centres undefined) | inactive | – |
| COc1ccc(-c2[nH]ncc2/C=N/NC(=O)c2cc(Br)ccc2O)c(OC)c1 | 2.24 µM (active) | – |
| COC(=O)c1ccc(NC(=O)c2cc3c(CO)cnc(C)c3oc2=Nc2cccc(C(N)=O)c2)cc1 | inactive | – |
| O=C(CNC(=O)c1ccc(-c2ccccc2)cc1)OCc1ccc(Cl)cc1 | inactive | – |
| O=C(CCc1nnc(Cc2ccc3c(c2)OCO3)o1)NCCc1ccccc1Cl | inactive | – |
| CCN1CCN(C2CCCCC2NS(=O)(=O)c2ccc(Cl)cc2)CC1 (centres undefined) | inactive | – |
| CC(C)C(c1nnnn1C1CCCCC1)N1CCN(C(=O)c2ccco2)CC1 (centres undefined) | inactive | – |
| O=C(O)c1cc(S(=O)(=O)N(Cc2ccccc2)c2cccc(C(F)(F)F)c2)ccc1Cl | inactive | – |
| O=C1C(=O)N(CCCN2CCOCC2)C(c2ccc([N+](=O)[O-])cc2)/C1=C(\O)c1ccc2c(c1)OCCO2 (centres undefined) | inactive | – |
| Cc1nc(S(=O)(=O)c2ccc(Br)cc2)nc2c1CCC2 | inactive | – |
| C=CCn1c(=O)c(C(=O)NCc2ccc3c(c2)OCO3)c(O)c2ccccc21 | inactive | – |
| O=C(Nc1ccc(S(=O)(=O)N2CCCCC2)cc1)C1CC(=O)N(c2ccc(F)cc2)C1 (centres undefined) | inactive | – |
| CC(=O)N1CCSc2ccc(S(=O)(=O)N3CCC(C)CC3)cc21 | inactive | – |

| Compound | Potency | activity change, negative = inhibition |
| --- | --- | --- |
| CCOC(=O)N1CCN(C(=O)c2ccc3c(=O)n(CCc4ccc(OC)c(OC)c4)c(=O)[nH]c3c2)CC1 | inactive | – |
| COc1cccc(N(C(=O)CNC(=O)c2ccco2)C(C(=O)NC2CCCCC2)c2cccnc2)c1 (centres undefined) | inactive | – |
| O=C1CCC(C(=O)Nc2ccc(OC(F)F)cc2)N1 (centres undefined) | inactive | – |
| CCCCn1c(CN2CCN(CCO)CC2)nc2ccccc21 | inactive | – |
| OCCN1CCN(c2nnc(-c3ccccc3)c3ccccc23)CC1 | inactive | – |
| CC(=O)c1cccc(OCc2cc(C(=O)NC(C)Cc3cccnc3)no2)c1 (centres undefined) | inactive | – |
| CCOC(=O)C1=C(c2ccccc2)NC(=S)NC1c1ccc(Cl)cc1 (centres undefined) | 7.94 µM (active) | – |
| COc1ccc(CS(=O)/C(Cl)=C(/Cl)C(=O)Nc2ccc(OC)nc2)cc1 (centres undefined) | 1.12 µM (active) | – |
| Cc1ccc(SCc2c(C(=O)N/N=C/c3cccnc3)nnn2-c2nonc2N)cc1 | inactive | – |
| O=C(NCCCN1CCOCC1)c1cc(-c2cccc(O)c2)on1 | inactive | – |
| CCc1cc(-c2nnc(SCC(=O)NC3CC3)n2C)cs1 | inactive | – |
| COc1ccc(NC(=O)c2cc(-c3ccc(C)cc3)on2)cc1 | inactive | – |
| COc1ccc(-c2cc(=O)oc3cc(OCC(=O)N(C)C4CCS(=O)(=O)C4)ccc23)cc1 (centres undefined) | inactive | – |
| C/C(CC(=O)Nc1ccc(C)cc1C)=N\NC(=O)C(C)C | inactive | – |
| Clc1cccc(N=C2NN=C(c3ccc4c(c3)OCCO4)CS2)c1 | inactive | – |
| CCOC(=O)c1cccc(NS(=O)(=O)c2c(C(=O)N3CCCCCC3)c(C)n(C)c2C)c1 | inactive | – |
| Cc1cccc(NC(=O)Cc2ccc(Br)cc2)n1 | inactive | – |
| O=C(NCc1cccs1)c1ccc(CS(=O)Cc2ccccc2Cl)o1 (centres undefined) | inactive | – |
| Cn1c(=O)c2c(SCC(=O)NCC3CCCO3)nc(CC(C)(C)C)nc2n(C)c1=O (centres undefined) | inactive | – |
| CCC(=O)Nc1nc2ccccc2n1Cc1ccccc1C | 2 µM (active) | – |
| CCOc1cc2[nH]c(=S)n(Cc3ccc(C(=O)NCCOC)cc3)c(=O)c2cc1OCC | inactive | – |
| C=CC(=O)c1ccc2ccccc2c1 | 0.631 µM (active) | – |
| COCCC(=O)N1CCC(Oc2ccc(C(=O)NCc3ccon3)cc2)CC1 | inactive | – |
| Cc1cccc(N=C2NN=C(c3c[nH]c4ccccc34)CS2)c1 | 4.47 µM (active) | – |
| Cc1cc(C)n(CC(O)COc2ccc(C(C)(C)C)cc2)n1 (centres undefined) | inactive | – |
| Cc1ccc(C)c2[nH]c(=O)c(CCNC(=O)c3cccs3)cc12 | inactive | – |

From PubChem BioAssay AID2551 (National Center for Advancing Translational Sciences (NCATS), 2010)
